Consider 13 compounds from ChEMBL document CHEMBL1961873, “Compounds: GSK PKIS; Assays: Nanosyn kinase panel” (2012).

The target in assay [1] is Platelet-derived growth factor receptor beta (Homo sapiens) (UniProt P09619). To be noted: at 1 µM.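 Further: each value is a mean percent inhibition.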
Assay [2] concerns the target Tyrosine-protein kinase FRK (Homo sapiens) (UniProt P42685). To be noted: at 0.1 µM.
For assay [3] the target is unchanged. Conditions: at 1 µM.
Assay [4] concerns the target Protein-tyrosine kinase 2-beta (Homo sapiens) (UniProt Q14289). To be noted: at 0.1 µM.
The target is the same in assay [5]. Conditions: at 1 µM.
For assay [6], the target named is Proto-oncogene tyrosine-protein kinase receptor Ret (Homo sapiens) (UniProt P07949). Conditions: at 0.1 µM.
Assay [7] has the same target. Conditions: at 1 µM.
Assay [8] relates to Proto-oncogene tyrosine-protein kinase receptor Ret (Homo sapiens), P07949 [V804L]. To be noted: at 0.1 µM.
Assay [9] shares this test system. To be noted: at 1 µM.
Assay [10] deals with Proto-oncogene tyrosine-protein kinase receptor Ret (Homo sapiens), P07949 [Y791F]. Conditions: at 0.1 µM.
The test system is the same in assay [11]. To be noted: at 1 µM.
The target in assay [12] is Macrophage-stimulating protein receptor (Homo sapiens) (UniProt Q04912). To be noted: at 0.1 µM.
Assay [13] shares this target. To be noted: at 1 µM.
Assay [14] has as its target Proto-oncogene tyrosine-protein kinase ROS (Homo sapiens) (UniProt P08922). Conditions: at 0.1 µM.
For assay [15] the target is unchanged. Conditions: at 1 µM.
The target in assay [16] is Proto-oncogene tyrosine-protein kinase Src (Homo sapiens) (UniProt P12931). To be noted: at 0.1 µM.
Assay [17] has the same target. To be noted: at 1 µM.
Assay [18] concerns the target Tyrosine-protein kinase Srms (Homo sapiens) (UniProt Q9H3Y6). Conditions: at 0.1 µM.
Assay [19] shares this target. Conditions: at 1 µM.
Assay [20] has as its target Tyrosine-protein kinase SYK (Homo sapiens) (UniProt P43405). Conditions: at 0.1 µM.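 Further: reported percentages are mean inhibition values for SYK.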

The structures appear in SMILES notation.

Sequence of Macrophage-stimulating protein receptor (Homo sapiens) (Q04912 25-304 limits assumed): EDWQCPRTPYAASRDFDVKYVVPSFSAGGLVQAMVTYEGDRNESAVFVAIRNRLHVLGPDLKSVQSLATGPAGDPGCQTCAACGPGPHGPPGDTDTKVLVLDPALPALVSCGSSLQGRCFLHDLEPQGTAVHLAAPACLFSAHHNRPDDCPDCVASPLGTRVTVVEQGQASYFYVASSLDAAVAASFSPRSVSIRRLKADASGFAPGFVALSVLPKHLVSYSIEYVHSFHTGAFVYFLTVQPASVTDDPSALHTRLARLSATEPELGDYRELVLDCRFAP
Sequence of Macrophage-stimulating protein receptor (Homo sapiens) (Q04912 310-1400 limits assumed): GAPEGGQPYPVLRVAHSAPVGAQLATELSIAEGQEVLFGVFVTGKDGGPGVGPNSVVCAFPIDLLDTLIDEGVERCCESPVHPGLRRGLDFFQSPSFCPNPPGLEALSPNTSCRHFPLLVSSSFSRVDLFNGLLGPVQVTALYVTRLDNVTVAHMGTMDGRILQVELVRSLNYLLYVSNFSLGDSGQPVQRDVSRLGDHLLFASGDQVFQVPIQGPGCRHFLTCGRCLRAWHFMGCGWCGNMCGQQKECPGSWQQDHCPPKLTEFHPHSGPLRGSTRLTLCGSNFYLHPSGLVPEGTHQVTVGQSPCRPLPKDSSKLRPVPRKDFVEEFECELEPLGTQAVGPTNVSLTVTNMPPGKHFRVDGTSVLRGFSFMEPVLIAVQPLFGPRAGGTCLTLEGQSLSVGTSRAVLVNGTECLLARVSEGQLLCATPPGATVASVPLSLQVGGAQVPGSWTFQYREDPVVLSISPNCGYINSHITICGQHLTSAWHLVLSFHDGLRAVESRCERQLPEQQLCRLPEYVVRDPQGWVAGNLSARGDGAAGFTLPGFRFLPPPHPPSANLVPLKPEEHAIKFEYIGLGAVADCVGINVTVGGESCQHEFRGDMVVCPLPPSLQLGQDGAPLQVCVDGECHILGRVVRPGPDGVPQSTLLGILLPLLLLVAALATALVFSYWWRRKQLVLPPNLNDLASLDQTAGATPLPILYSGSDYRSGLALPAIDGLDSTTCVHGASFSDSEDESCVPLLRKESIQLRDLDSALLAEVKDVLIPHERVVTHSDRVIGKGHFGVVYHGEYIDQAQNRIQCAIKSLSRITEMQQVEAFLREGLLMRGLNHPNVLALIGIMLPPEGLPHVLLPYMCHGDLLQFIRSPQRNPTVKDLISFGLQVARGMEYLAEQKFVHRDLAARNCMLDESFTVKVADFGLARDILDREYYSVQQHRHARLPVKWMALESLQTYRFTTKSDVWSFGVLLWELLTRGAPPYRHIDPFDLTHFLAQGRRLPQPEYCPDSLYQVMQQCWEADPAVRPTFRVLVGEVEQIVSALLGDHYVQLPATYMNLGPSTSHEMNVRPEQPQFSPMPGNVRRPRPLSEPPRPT
Sequence of Proto-oncogene tyrosine-protein kinase ROS (Homo sapiens) (P08922 whole entry): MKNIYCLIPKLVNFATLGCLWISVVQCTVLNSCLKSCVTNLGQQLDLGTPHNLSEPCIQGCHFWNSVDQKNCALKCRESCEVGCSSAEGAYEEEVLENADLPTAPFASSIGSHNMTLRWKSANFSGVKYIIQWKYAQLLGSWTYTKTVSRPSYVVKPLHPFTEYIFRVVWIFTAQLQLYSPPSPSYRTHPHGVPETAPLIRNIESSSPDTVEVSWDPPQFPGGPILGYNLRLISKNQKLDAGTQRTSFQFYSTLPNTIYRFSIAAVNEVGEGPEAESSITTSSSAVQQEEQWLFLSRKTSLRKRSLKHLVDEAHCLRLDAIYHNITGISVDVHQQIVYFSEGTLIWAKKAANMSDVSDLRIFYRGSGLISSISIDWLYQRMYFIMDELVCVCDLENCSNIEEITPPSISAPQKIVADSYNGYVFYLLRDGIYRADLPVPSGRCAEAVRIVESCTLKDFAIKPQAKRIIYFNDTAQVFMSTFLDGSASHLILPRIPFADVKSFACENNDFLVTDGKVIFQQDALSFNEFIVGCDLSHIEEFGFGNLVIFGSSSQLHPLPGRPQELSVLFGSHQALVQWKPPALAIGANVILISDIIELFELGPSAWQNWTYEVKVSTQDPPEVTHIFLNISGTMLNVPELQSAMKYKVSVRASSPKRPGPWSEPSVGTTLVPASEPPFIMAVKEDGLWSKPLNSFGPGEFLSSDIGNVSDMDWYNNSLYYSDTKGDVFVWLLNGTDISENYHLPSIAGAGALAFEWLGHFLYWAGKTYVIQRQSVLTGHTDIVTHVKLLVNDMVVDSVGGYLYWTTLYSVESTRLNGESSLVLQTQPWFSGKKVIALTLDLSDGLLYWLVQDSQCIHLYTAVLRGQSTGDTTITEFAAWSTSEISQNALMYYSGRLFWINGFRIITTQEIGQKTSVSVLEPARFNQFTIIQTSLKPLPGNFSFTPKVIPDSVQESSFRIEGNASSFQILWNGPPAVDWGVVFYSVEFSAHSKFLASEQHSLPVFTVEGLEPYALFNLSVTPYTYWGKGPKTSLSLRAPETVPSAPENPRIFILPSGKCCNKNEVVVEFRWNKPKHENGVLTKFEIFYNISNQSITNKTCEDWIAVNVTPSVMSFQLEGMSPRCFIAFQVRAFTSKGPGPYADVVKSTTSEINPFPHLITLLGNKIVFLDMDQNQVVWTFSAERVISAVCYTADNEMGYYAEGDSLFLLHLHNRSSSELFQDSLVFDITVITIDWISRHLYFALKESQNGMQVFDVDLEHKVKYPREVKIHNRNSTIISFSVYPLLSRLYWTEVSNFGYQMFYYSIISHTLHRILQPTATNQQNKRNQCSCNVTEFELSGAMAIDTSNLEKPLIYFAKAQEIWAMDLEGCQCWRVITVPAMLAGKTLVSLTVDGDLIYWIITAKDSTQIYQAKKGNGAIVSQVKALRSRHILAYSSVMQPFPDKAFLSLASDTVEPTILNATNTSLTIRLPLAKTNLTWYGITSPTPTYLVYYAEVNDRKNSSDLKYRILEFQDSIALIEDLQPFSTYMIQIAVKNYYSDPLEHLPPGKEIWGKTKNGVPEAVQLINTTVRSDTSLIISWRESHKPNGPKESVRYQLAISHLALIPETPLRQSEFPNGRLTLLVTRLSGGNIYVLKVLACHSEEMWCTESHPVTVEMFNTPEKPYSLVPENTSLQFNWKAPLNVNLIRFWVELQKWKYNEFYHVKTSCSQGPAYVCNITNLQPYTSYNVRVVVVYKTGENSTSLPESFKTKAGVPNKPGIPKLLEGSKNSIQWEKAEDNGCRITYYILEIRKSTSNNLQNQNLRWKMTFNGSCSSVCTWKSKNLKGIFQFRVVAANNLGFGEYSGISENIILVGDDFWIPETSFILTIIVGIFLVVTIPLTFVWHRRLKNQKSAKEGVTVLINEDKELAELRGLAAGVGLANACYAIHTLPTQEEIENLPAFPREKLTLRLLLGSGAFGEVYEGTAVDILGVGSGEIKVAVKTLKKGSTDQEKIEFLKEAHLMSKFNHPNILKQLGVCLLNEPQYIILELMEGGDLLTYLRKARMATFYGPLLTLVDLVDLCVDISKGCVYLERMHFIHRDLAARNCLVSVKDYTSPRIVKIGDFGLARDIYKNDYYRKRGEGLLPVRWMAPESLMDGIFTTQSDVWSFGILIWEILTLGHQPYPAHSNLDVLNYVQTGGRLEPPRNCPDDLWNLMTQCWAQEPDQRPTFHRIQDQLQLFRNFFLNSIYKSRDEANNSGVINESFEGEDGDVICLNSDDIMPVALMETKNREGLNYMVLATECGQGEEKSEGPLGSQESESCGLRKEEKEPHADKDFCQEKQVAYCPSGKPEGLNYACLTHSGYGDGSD
Sequence of Tyrosine-protein kinase FRK (Homo sapiens) (P42685 whole entry): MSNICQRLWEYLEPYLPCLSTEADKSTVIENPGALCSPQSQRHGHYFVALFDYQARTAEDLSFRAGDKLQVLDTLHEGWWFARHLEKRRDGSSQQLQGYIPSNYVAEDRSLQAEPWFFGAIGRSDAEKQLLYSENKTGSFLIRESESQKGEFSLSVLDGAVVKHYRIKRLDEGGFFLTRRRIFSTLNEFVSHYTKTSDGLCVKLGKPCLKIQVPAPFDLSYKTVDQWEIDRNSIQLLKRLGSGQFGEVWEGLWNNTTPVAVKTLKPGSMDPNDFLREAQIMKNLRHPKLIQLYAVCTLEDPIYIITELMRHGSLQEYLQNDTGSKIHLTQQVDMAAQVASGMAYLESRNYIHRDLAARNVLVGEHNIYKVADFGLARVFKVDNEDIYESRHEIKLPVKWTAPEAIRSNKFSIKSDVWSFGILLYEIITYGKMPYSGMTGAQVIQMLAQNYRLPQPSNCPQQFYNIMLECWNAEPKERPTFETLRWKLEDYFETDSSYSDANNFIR
Sequence of Tyrosine-protein kinase Srms (Homo sapiens) (Q9H3Y6 whole entry): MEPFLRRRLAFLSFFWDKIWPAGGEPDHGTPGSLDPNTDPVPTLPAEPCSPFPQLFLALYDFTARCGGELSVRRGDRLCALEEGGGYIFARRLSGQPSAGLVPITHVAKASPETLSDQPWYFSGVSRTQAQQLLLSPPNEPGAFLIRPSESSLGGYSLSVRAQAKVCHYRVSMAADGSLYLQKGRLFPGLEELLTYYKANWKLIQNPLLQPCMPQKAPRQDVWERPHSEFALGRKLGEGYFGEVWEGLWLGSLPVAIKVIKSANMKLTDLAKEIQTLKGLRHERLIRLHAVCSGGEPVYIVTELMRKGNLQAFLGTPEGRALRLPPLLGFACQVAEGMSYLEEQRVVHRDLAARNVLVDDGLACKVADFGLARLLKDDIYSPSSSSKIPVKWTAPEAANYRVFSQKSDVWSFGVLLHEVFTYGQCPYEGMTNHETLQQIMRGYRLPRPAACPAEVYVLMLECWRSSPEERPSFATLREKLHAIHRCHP

On to `COc1cccc(-n2ncc3c(N/N=C/c4ccc(S(C)(=O)=O)cc4)ncnc32)c1`, for which the inhibition (in general, the relative decrease from the control value, in per cent) amounted to 78.1% in assay [1]; 0.47% in [2]; 3.05% in assay [3]; 3.04% in assay [4]; 5.9% in [5]; 11.4% in assay [6]. The inhibition in assay [7] was 30.7%; in assay [8], 4.8%; in assay [9] it was 8.24%; in assay [10] it was 14.1%; in assay [11] it was 26.7%; in assay [12] it was 29.4%. The inhibition in assay [13] came out at 44.3%; in assay [14], 7.29%; in assay [15], 27.2%; in assay [16], 56.5%; in assay [17], 77.4%; in assay [18], 4.95%. The inhibition in [19] was 17.8%; in assay [20] it was -2.46%.

In the case of `CCn1c(-c2nonc2N)nc2ccc(F)cc21`, the inhibition in assay [1] turned out to be 4.28%; in [2] it was 2.61%; in assay [3], 1.89%; in [6], 6.24%; in [7], 5.07%; in [8] it was 3.33%. Further, the inhibition in [9] was 15.8%; in assay [10], 6.33%; in assay [11], 11.3%; in assay [12], 0.5%; in assay [13], 6.19%; in assay [14], 5.7%. Besides, the inhibition in assay [15] was 8.6%; in assay [16], 4.3%; in [17], 9.9%; in [18], -2.63%; in [19], -0.49%; in assay [20], 3.17%.

Turning to `CN(c1ccc(NC(=O)Nc2ccc(OC(F)(F)F)cc2)cc1)c1ccnc(Nc2cccc(S(N)(=O)=O)c2)n1`, the inhibition in assay [1] came to 82.1%; in assay [2] it was 5.62%; in assay [3], 40.9%; in [4], 5.52%; in [5], 59%; in assay [6], 79.8%. Further, the inhibition is 72% in assay [7]; 53.8% in assay [8]; 86.4% in assay [9]; 67.4% in [10]; 92.1% in assay [11]; 54.3% in [12]. The inhibition stood at 90.5% in assay [13]; 15.2% in assay [14]; 66.9% in assay [15]; 41.9% in assay [16]; 86.5% in assay [17]; 0.09% in assay [18]. For the same compound, the inhibition in assay [19] was 14.3%; in [20], -1.49%.

For the compound `Oc1cccc(-c2nc(-c3ccccc3)[nH]c2-c2ccncc2)c1`, the inhibition amounted to 17.1% in [1]; 2.98% in [2]; 16.5% in [3]; 7.31% in [4]; 14.2% in [5]; 27.4% in assay [6]. The inhibition in assay [7] turned out to be 72.8%; in assay [8], 4.04%; in assay [9] it was 7.21%; in [10] it was 30%; in [11], 71.2%; in assay [12], 1.43%. For the same compound, the inhibition is 5.25% in assay [13]; 4.41% in assay [14]; 9.95% in assay [15]; 18.7% in assay [16]; 63.2% in assay [17]; 3.43% in assay [18]. The inhibition in assay [19] is 8.65%; in assay [20] it was -2.15%.

As to `NS(=O)(=O)c1ccc(NC=C2C(=O)Nc3ccc4ncsc4c32)cc1`, the inhibition in assay [1] was found to be 89.8%; in [2], 4.28%; in assay [3], 4.47%; in assay [4], 21.8%; in [5], 66.8%; in assay [6] it was 47.7%. The inhibition was 79.9% in [7]; 59% in assay [8]; 78.3% in assay [9]; 46.1% in [10]; 72.4% in [11]; 10.4% in assay [12]. The inhibition in assay [13] is 56.3%; in [14] it was 17.3%; in assay [15] it was 36.8%; in [16], 14.2%; in assay [17], 61.9%; in [18], -1.05%. Moreover, the results for the inhibition in assay [19] and in assay [20] were 0.07% and -8.02%, respectively.

In the case of `c1ccc(Cc2nc3ccc(Nc4ncnc5ccccc45)cc3[nH]2)cc1`, the inhibition was 14.8% in assay [1]; 2.62% in [2]; 0.81% in assay [3]; 2.62% in [4]; 13.4% in assay [5]; 4.63% in assay [6]. The inhibition in assay [7] is 9.44%; in assay [8], 2.59%; in assay [9], 9.82%; in assay [10] it was 3.35%; in assay [11] it was 6.8%; in assay [12], 4.08%. Besides, the inhibition in [13] was 5.82%; in [14] it was 4.22%; in assay [16], 0.79%; in assay [17] it was 12.8%; in assay [18], -1.79%; in assay [19], -2.82%. Moreover, in assay [20], the inhibition was 8.94%.

As for `OCc1ccc(-c2nc(-c3ccccn3)c(-c3ccc4c(c3)OCO4)[nH]2)cc1`, the inhibition in [1] was 11%; in assay [2] it was 2.25%; in assay [3] it was 2.05%; in assay [4] it was 12%; in assay [5], 13.1%; in assay [6] it was 4.72%. Further, the inhibition in assay [7] was 4.99%; in [8], 4.41%; in assay [9], 1.05%; in assay [10] it was 12.3%; in assay [11], 6.59%; in assay [12], -1.95%. Further, the inhibition in assay [13] was -0.55%; in assay [14], 6.84%; in assay [15] it was 8.11%; in assay [16], -0.99%; in [17], 10.6%; in assay [18], 0.43%. Besides, the inhibition was -1.19% in assay [19] and -7.53% in assay [20].

As for `ON=C1CCc2cc(-c3nc(C4CCNCC4)[nH]c3-c3ccncc3)ccc21`, the inhibition is 23.3% in assay [1]; 2.38% in assay [2]; -1.06% in assay [3]; 1.86% in assay [4]; 1.17% in assay [5]; 1.22% in assay [6]. The inhibition in assay [7] was 7.25%; in assay [8] it was 6.18%; in assay [9] it was -3.85%; in [10], 1.94%; in assay [11] it was 8.46%; in assay [12], -6.87%. Also, the inhibition is 1.8% in assay [13]; 1.07% in assay [14]; 2.47% in assay [15]; 2.03% in assay [16]; 0.66% in assay [17]; 0% in assay [18]. Also, the inhibition is -2.67% in assay [19] and 2.82% in [20].

With `NS(=O)(=O)c1ccc(N/N=C2\C(=O)Nc3ccc(Cl)cc32)cc1`, the inhibition is 36.7% in assay [1]; 1.76% in assay [2]; 1.45% in assay [3]; 6.41% in [4]; 14% in [5]; -0.09% in [6]. Besides, the inhibition in assay [7] is 14.5%; in assay [8], 8.27%; in assay [9] it was 41.6%; in assay [10], 2.06%; in [11], 22.3%; in [12], 3.12%. For the same compound, the inhibition in assay [14] is 4.68%; in [15], 4.73%; in assay [16], -2.96%; in assay [17], 14.1%; in [18] it was 0.76%; in [19], 0.2%. For the same compound, the inhibition in assay [20] is -0.57%.

As for `Cc1cc(-c2ccccn2)cc(C)c1/C=C/c1cncc(-c2nn[nH]n2)c1`, the inhibition in [1] is 13.4%; in assay [2] it was 1.59%; in [3], 4.57%; in [4], 3.75%; in assay [5] it was 13.3%; in assay [6] it was 5.88%. Besides, the inhibition was 5.38% in assay [7]; 3.85% in assay [8]; 5.09% in assay [9]; 5.19% in [10]; 9.36% in assay [11]; 3.67% in assay [12]. Also, the inhibition in assay [13] is 3.94%; in assay [14] it was 9.51%; in assay [15] it was 10.9%; in assay [16] it was 7.7%; in [17] it was 15.4%; in assay [18] it was -2.18%. Further, the values for the inhibition in [19] and in assay [20] were 11.8% and -0.33%, respectively.

In the case of `CN(C)C(=O)O[C@@H]1CN[C@@H](C#Cc2cc3ncnc(Nc4ccc(OCc5cccc(F)c5)c(Cl)c4)c3s2)C1`, the inhibition in [1] was 9.98%; in assay [2], 0.71%; in assay [3], 2.18%; in assay [4] it was -3.27%; in assay [5], 3.14%; in assay [6] it was 3.72%. Also, the inhibition in assay [7] is 4.94%; in assay [8] it was 0.31%; in assay [9], -0.74%; in assay [10], 3.85%; in assay [11], 0.86%; in [12], -3.14%. The inhibition is -2.46% in assay [13]; 1.04% in [14]; 4.92% in assay [15]; 3.94% in assay [16]; 3.62% in assay [17]; -1.8% in [18]. In addition, the inhibition is -0.67% in [19] and 6.58% in assay [20].

`NS(=O)(=O)c1cccc(-c2cc3ccncc3cc2OCc2ccccc2)c1`: the inhibition in [1] was 11.8%; in assay [2] it was 3.66%; in assay [3], 1.68%; in [6], 6.15%; in assay [7] it was 14.3%; in assay [8], 6.02%. In addition, the inhibition in assay [9] was 14.3%; in assay [10], 12.6%; in [11], 18%; in assay [12], 3.72%; in assay [13] it was -2.44%; in assay [14], 10.8%. Further, the inhibition in assay [15] was 17.1%; in assay [16] it was 5.87%; in assay [17] it was 11.2%; in assay [18], -1.16%; in assay [19], -2.93%; in assay [20], -6.65%.

Turning to `O=C1Nc2ccc(-c3cccnc3)cc2C1=Cc1cc(Br)c(O)c(Br)c1`, the inhibition in [2] was 1.84%; in assay [3], 5.49%; in assay [4] it was 9.77%; in assay [5], 9.16%; in assay [6], -0.83%; in assay [7], 7.95%. The inhibition in assay [8] was 2.79%; in assay [9], 16.2%; in [10], 8.02%; in [11] it was 1.19%; in assay [12], -1.31%; in assay [13], 8.32%. Also, the inhibition in assay [14] came out at 8.46%; in assay [15], 18.3%; in [16], 2.96%; in [17], 12.1%; in assay [18], 12.3%; in assay [19] it was 57.9%. Moreover, the inhibition in assay [20] is -3.33%.
